The values below come from PubChem BioAssay (NCI).

Test systems include NCI-H23 lung; NCI-H226 lung; NCI-H322M lung; HOP-62 NSCLC; NCI-H460 lung; HOP-92 NSCLC; NCI-H522 lung; A549/ATCC NSCLC; 786-0 renal; COLO 205 colon.
Holding throughout (assay): NCI-60 one-dose screen, 48 h (100 = growth as untreated, 0 = no growth, -100 = all killed)
Settings in all cases: 10 µM unless noted

Molecules are shown by their SMILES. Compounds without any hit were thinned out: in the full panel of roughly 83,000, 20% have a hit.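 How to read the values: 0–100, growth inhibition (40 = 60% inhibited); 0, no net growth; -100 to 0, cell death (-40 = 40% of starting cells died; -100 = all dead).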 Values without a mark were called inactive. Active and inactive are the calls of the source. How the source made its calls: active means growth percent below 10; inactive means the rest.

With `C=CCn1c(SCC(=O)Nc2ccc(OC)cc2)nnc1-c1ccc(Cl)cc1`, the growth in the assay on NCI-H23 lung is 81.1%; with NCI-H226 lung, 88.8%; with NCI-H322M lung it was 96.4%; in the assay on HOP-62 NSCLC, 101%; in the assay with NCI-H460 lung, 104%; in the assay with HOP-92 NSCLC, 68.8%. The growth was 83.4% in the assay on NCI-H522 lung, 103% with A549/ATCC NSCLC, 104% with 786-0 renal and 107% with COLO 205 colon.
Regarding `C#C[C@]1(O)CC[C@H]2[C@@H]3CC=C4c5sc(C6CC6)nc5CC[C@]4(C)[C@H]3CC[C@@]21C`, the growth with NCI-H23 lung was 86.4%; in the assay with NCI-H226 lung, 94.6%; in the assay on NCI-H322M lung, 84.1%; in the assay on HOP-62 NSCLC, 100%; with NCI-H460 lung, 82.2%; with HOP-92 NSCLC, 120%. The growth was 81.6% in the assay with NCI-H522 lung, 72.5% in the assay on A549/ATCC NSCLC, 51.2% in the assay with 786-0 renal and 119% in the assay on COLO 205 colon.
In the case of `O=C1c2c(c3c4ccc(Br)cc4oc3c3[nH]c4ccccc4c23)C(=O)N1CCO`, the growth in the assay with NCI-H23 lung was 46.3%; in the assay on NCI-H226 lung it was 33.3%; with NCI-H322M lung, 68.1%; in the assay with HOP-62 NSCLC it was 12.2%; in the assay on NCI-H460 lung, 3.9% (active); in the assay with HOP-92 NSCLC it was 62.3%. The growth in the assay with NCI-H522 lung was 43.8%; with A549/ATCC NSCLC, 48.7%; in the assay with 786-0 renal, 30.9%; in the assay with COLO 205 colon it was 52.4%.
Regarding `COc1ccc(-c2ccc3c4c(cccc24)C(=O)N(N2C(=O)c4cccc5cccc(c45)C2=O)C3=O)cc1`, the growth in the assay on NCI-H23 lung is 96.1%; with NCI-H226 lung, 101%; with NCI-H322M lung, 102%; in the assay on HOP-62 NSCLC, 92.7%; in the assay with NCI-H460 lung it was 102%; with HOP-92 NSCLC it was 75.6%. In addition, the growth is 97.1% in the assay on NCI-H522 lung, 107% in the assay on A549/ATCC NSCLC, 99.2% with 786-0 renal and 103% with COLO 205 colon.
As to `O=C1NC(=O)c2c1c1c3ccccc3ccc1c1[nH]c3ccccc3c21`, the growth is 15.8% in the assay with NCI-H23 lung; 12.2% with NCI-H226 lung; 19.4% in the assay on NCI-H322M lung; 1.2% (active) in the assay with HOP-62 NSCLC; 6.41% (active) with NCI-H460 lung; 35.9% in the assay on HOP-92 NSCLC. Further, the growth was 11.3% in the assay on NCI-H522 lung, 23.5% in the assay on A549/ATCC NSCLC, 18.6% in the assay on 786-0 renal and 28.8% in the assay with COLO 205 colon.
As for `Cn1ccnc1C(=O)/C=C/c1ccc(C(=O)Nc2ccc(NC(=O)CCNC(=O)c3csc(Br)n3)cc2)cc1`, the growth in the assay with NCI-H23 lung was 43.5%; in the assay on NCI-H226 lung it was 84.5%; with NCI-H322M lung, 66.2%; in the assay on HOP-62 NSCLC, 62.6%; with NCI-H460 lung, 46.2%; with HOP-92 NSCLC, 103%. Also, the growth with NCI-H522 lung is 29%; in the assay on A549/ATCC NSCLC, 64.5%; in the assay with 786-0 renal, 66.3%; in the assay on COLO 205 colon, 85.7%.
For the compound `NS(=O)(=O)c1ccc(Nc2nc(N/N=C/c3ccc(C(F)(F)F)cc3)nc(Nc3ccccc3)n2)cc1`, the growth with NCI-H23 lung was 52.8%; with NCI-H226 lung, 36.7%; in the assay with NCI-H322M lung it was 52.6%; with HOP-62 NSCLC, 38%; in the assay on NCI-H460 lung it was 14.6%; with HOP-92 NSCLC, 57.4%. The growth is 38% in the assay with NCI-H522 lung, 27.6% in the assay with A549/ATCC NSCLC, -3.55% (active) with 786-0 renal and 29.3% with COLO 205 colon.
On to `Clc1ccc(-c2nc3ccc(/C(=N\N=C\c4ccccc4)c4ccccc4)cc3[nH]2)cc1`, for which the growth with NCI-H23 lung is 95%; with NCI-H226 lung, 82.4%; with NCI-H322M lung, 92.4%; with HOP-62 NSCLC, 111%; in the assay with NCI-H460 lung, 92.5%; in the assay on HOP-92 NSCLC, 96.3%. Besides, the growth with NCI-H522 lung was 76.4%; in the assay on A549/ATCC NSCLC it was 81%; in the assay on 786-0 renal, 84.3%; with COLO 205 colon, 73.1%.
In the case of `CN1C(=O)/C(=C/C=C/c2ccco2)SC1=S`, the growth with NCI-H23 lung is 75.7%; with NCI-H226 lung it was 70.1%; in the assay on NCI-H322M lung, 88.8%; in the assay on HOP-62 NSCLC, 93.8%; with NCI-H460 lung it was 99.1%; in the assay on HOP-92 NSCLC, 98.9%. Also, the growth in the assay on NCI-H522 lung is 71.3%; in the assay with A549/ATCC NSCLC, 72%; with 786-0 renal it was 84.9%; in the assay on COLO 205 colon, 94.3%.
Take `O=c1[nH]c(CNc2ccc(NCc3c(-c4ccccc4)no[n+]3[O-])cc2)nc2c1cnn2-c1ccccc1`: the growth was 63.4% with NCI-H23 lung; 77.1% with NCI-H226 lung; 80.2% with NCI-H322M lung; 105% in the assay on HOP-62 NSCLC; 64.2% with NCI-H460 lung; 85.4% in the assay with HOP-92 NSCLC. Besides, the growth in the assay with NCI-H522 lung was 60.8%; with A549/ATCC NSCLC, 63.8%; in the assay on 786-0 renal, 86%; in the assay with COLO 205 colon, 101%.
Turning to `N/C(=N\c1nc2c(Cl)cccc2s1)C(Cl)(Cl)Cl`, the growth in the assay with NCI-H23 lung is 93.2%; in the assay with NCI-H226 lung, 107%; in the assay on NCI-H322M lung, 0.236% (active); in the assay with HOP-62 NSCLC, 40.8%; in the assay on NCI-H460 lung, 24.2%; in the assay on HOP-92 NSCLC, 64.3%. In addition, the growth in the assay with NCI-H522 lung is 89.1%; in the assay on A549/ATCC NSCLC it was 30%; in the assay with 786-0 renal it was 90.9%; in the assay with COLO 205 colon, 51.9%.
As to `COc1ccc(-c2nc3cc(Cl)c(Cl)cc3n2CC(=O)N=Nc2c(O)[nH]c3ccccc23)cc1`, the growth was 31.4% in the assay with NCI-H23 lung; -8.79% (active) in the assay with NCI-H226 lung; 70.3% in the assay on NCI-H322M lung; 45.3% in the assay with HOP-62 NSCLC; 30.3% with NCI-H460 lung; 24.1% in the assay on HOP-92 NSCLC. Also, the growth is 87.9% in the assay on NCI-H522 lung, 27.8% in the assay with A549/ATCC NSCLC, 100% in the assay on 786-0 renal and 55% with COLO 205 colon.
In the case of `CCN1C/C(=N\S(=O)(=O)c2ccccc2)N(CC)C1=S`, the growth was 94.1% in the assay with NCI-H23 lung; 101% in the assay on NCI-H226 lung; 101% in the assay on NCI-H322M lung; 105% in the assay on HOP-62 NSCLC; 108% in the assay with NCI-H460 lung; 139% in the assay with HOP-92 NSCLC. The growth was 94.3% in the assay on NCI-H522 lung, 98.5% with A549/ATCC NSCLC, 96.6% in the assay on 786-0 renal and 107% with COLO 205 colon.
